Experimental data reported in the supplement of paper PMC6522484.
± gives the standard deviation of the averaged measurements.

What follows are molecules tested on DLD1 (assay: TCF/Wnt firefly luciferase reporter signal relative to plate median (fraction of plate median); higher = higher Wnt reporter signal). Conditions: 5 µM; treatment time 24 h; reporter: 7TFP.
How it was run: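 Colorectal cancer cells stably transduced with lentiviral TCF/Wnt firefly luciferase reporters were seeded in 384-well plates and dosed 24 h later with library compounds at a final 5 µM for 24 h. Firefly luciferase or CellTiterGlo luminescence was then read on a Tecan F500 from parallel plates. Signals were normalised per well to the plate median without log transformation, additively in webcellHTS2, and averaged over two independent replicates.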

Row | SMILES | TCF/Wnt firefly luciferase reporter signal
1 | Cc1ccccc1N1C(=O)c2cc(S(N)(=O)=O)c(Cl)cc2NC1C (stereo not given) | 1.03 ± 0.072
2 | COc1ccc(-c2coc3cc(O)cc(O)c3c2=O)cc1 | 0.985 ± 0.16
3 | COc1ccc([C@H]2Oc3cc(OC)cc(OC)c3C[C@H]2O)cc1 | 0.923 ± 0.046
4 | Cc1onc(-c2ccccc2)c1-c1ccc(S(N)(=O)=O)cc1 | 0.91 ± 0.044
5 | Cc1nnc(NS(=O)(=O)c2ccc(N)cc2)s1 | 0.957 ± 0.04
6 | Nc1c2c(nc3ccccc13)CCCC2O (stereo not given) | 0.932 ± 0.016
7 | CN(C)CCCO[C@@H]1[C@H]2OC(C)(C)O[C@H]2O[C@@H]1[C@H](O)CO | 0.998 ± 0.14
8 | C=C1CC[C@H](O)C/C1=C/C=C1\CCC[C@]2(C)[C@@H]([C@H](C)/C=C/[C@H](C)C(C)C)CC[C@@H]12 | 1.07 ± 0.16
9 | CC(=O)O[C@H]1C[C@@H](OC(C)=O)C(C)(C)C2C[C@@H](O)[C@]3(C)C(CC[C@@]4(C)[C@H](c5ccoc5)OC(=O)[C@H]5O[C@]543)[C@]21C (stereo not given in full) | 0.977 ± 0.033
10 | COc1cc2cc3c4cc(OC)c(OC)cc4cc[n+]3c(C)c2cc1OC | 1.05 ± 0.16
11 | CC1=C(C/C=C(\C)CCC[C@H](C)CCC[C@H](C)CCCC(C)C)C(=O)c2ccccc2C1=O | 0.819 ± 0.03
12 | CC(C)Oc1ccc2c(=O)c(-c3ccccc3)coc2c1 | 1.24 ± 0.21
13 | O=C(Oc1cc(OC(=O)c2ccccc2)c2c(c1)O[C@H](c1ccc(OC(=O)c3ccccc3)c(OC(=O)c3ccccc3)c1)[C@@H](OC(=O)c1ccccc1)C2)c1ccccc1 | 0.978 ± 0.046
14 | COc1cccc(OC)c1C(=O)N[C@@H]1C(=O)N2[C@@H]1SC(C)(C)[C@@H]2C(=O)O | 1.14 ± 0.21
15 | CC(CN1c2ccccc2Sc2ccccc21)N(C)C (stereo not given) | 1.05 ± 0.15
16 | OC[C@@H](O)[C@@H](O[C@@H]1O[C@H](CO)[C@@H](O)[C@H](O)[C@H]1O)[C@H](O)[C@@H](O)CO | 1.08 ± 0.12
17 | CC(C)=CCC/C(C)=C\CO | 0.999 ± 0.016
18 | c1ccc(-c2ccc(C(c3ccccc3)n3ccnc3)cc2)cc1 (stereo not given) | 0.938 ± 0.016
19 | O=C(O)c1c[nH]c2ccccc12 [Indole-3-carboxylic acid] | 0.83 ± 0.12
20 | C[C@H]1[C@H]2CC[C@H]3[C@@H]4CC=C5C[C@@H](N(C)C)CC[C@]5(C)[C@H]4CC[C@]23CN1C | 0.9855 ± 0.00071

Row | SMILES | TCF/Wnt firefly luciferase reporter signal
21 | C=CC[S+]([O-])C[C@H](N)C(=O)O (stereo not given in full) | 0.986 ± 0.091
22 | C/C1=C2/[N-][C@H]([C@H](CC(N)=O)[C@@]2(C)CCC(=O)NC[C@@H](C)OP(=O)([O-])O[C@H]2[C@@H](O)[C@@H](n3cnc4cc(C)c(C)cc43)O[C@@H]2CO)[C@]2(C)N=C(/C(C)=C3N=C(/C=C4N=C1[C@@H](CCC(N)=O)C\4(C)C)[C@@H](CCC(N)=O)[C@]\3(C)CC(N)=O)[C@@H](CCC(N)=O)[C@]2(C)CC(N)=O.[CH2-][C@H]1O[C@H](n2cnc3c(N)ncnc32)[C@@H](O)[C@H]1O.[Co+3] | 0.968 ± 0.13
23 | C[C@@]12C[C@@]3(O)O[C@@H](O1)[C@]1(COC(=O)c4ccccc4)[C@H]3C[C@@]12O[C@@H]1O[C@H](CO)[C@@H](O)[C@H](O)[C@H]1O | 0.941 ± 0.052
24 | CCC(=O)C(CC)C(O)C(C)CC(C)C1OC(=O)CC2(O)CC=C(C)C(O2)/C(C)=C/CCCC(OC2CC(OC(N)=O)C(O)C(C)O2)/C=C\C(C)C(O)C1C (stereo not given) | 0.87 ± 0.067
25 | C[C@H]1C(=O)CC[C@@H]2[C@]1(C)CC[C@H]1[C@@]2(C)CC[C@@]2(C)[C@@H]3CC(C)(C)CC[C@]3(C)CC[C@]12C | 0.95 ± 0.042
26 | Nc1ccc(S(N)(=O)=O)cc1 | 1.04
27 | COc1c2occc2c(OC)c2c(=O)cc(C)oc12 | 1.2 ± 0.099
28 | Cc1cc(=O)[nH]c(=S)[nH]1 | 1.07 ± 0.071
29 | COc1cc(O)cc(OC)c1OC | 0.941 ± 0.021
30 | Oc1cc(O)c2c(c1)O[C@H](c1ccc(O)c(O)c1)[C@@H](O)C2 | 1.08 ± 0.014
31 | COc1ccc(CCC(=O)c2c(O)cc(O[C@@H]3O[C@H](CO)[C@@H](O)[C@H](O)[C@H]3O[C@@H]3O[C@@H](C)[C@H](O)[C@@H](O)[C@H]3O)cc2O)cc1O | 0.945 ± 0.079
32 | CCCCCC(=O)O[C@]1(C(C)=O)CC[C@H]2[C@@H]3CCC4=CC(=O)CC[C@]4(C)[C@H]3CC[C@@]21C | 0.979 ± 0.087
33 | CNS(=O)(=O)c1ccc(NC(=O)c2ccccc2C(=O)O)cc1 | 0.967 ± 0.013
34 | C[C@H]1COC2=C1C(=O)C(=O)c1c2ccc2c1CCCC2(C)C | 1.05 ± 0.096
35 | Cc1ccc2c(Cl)cc(Cl)c(O)c2n1 | 1.06 ± 0.22
36 | O=C(O)CCCCCCCC(=O)O | 1.16 ± 0.13
37 | COc1ccc(C(C)=O)c(O)c1 | 1.06 ± 0.071
38 | CC(C)NCC(O)c1cc(O)cc(O)c1 (stereo not given) | 0.914 ± 0.11
39 | COc1ccc(-c2coc3cc(O)ccc3c2=O)c(OC)c1O | 0.852 ± 0.047
40 | CCCCCCCCCCC[C@@H](C[C@@H]1OC(=O)[C@H]1CCCCCC)OC(=O)[C@H](CC(C)C)NC=O | 1.01 ± 0.13
